Compounds with a hit are over-represented: about 19% of the library has one in this group of screens.
HT1080-NT tox: kills 2HG-producing HT-1080-NT fibrosarcoma cells | HT-1080-NT fibrosarcoma viability, CellTiter-Glo ATP luminescence, 48 h | Potency, µM (series often up to 46.1 µM), hits mostly cytotoxic | 360,000 tested, 1.6% active | AID 686970;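 also: NT is the 2HG producing partner of a matched IDH1 knockdown line; nearly all actives have a fitted effect of over 55% in size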
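HT-1080-NT fibrosarcoma cells (2HG-overproducing), 750 cells/well in RPMI with 5% FBS, dosed after 2 h and incubated 48 h at 37C. CellTiter-Glo luminescence normalized to DMSO and no-cell wells; concentration-response curves fitted and classed.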
KB-3-1 cytotox: KB-3-1 parental cell cytotoxicity. KB-3-1 viability, CellTiter-Glo ATP luminescence, 72 h. Potency, µM (titrated, usually from 46.1 µM), actives largely listed as cytotoxic. 400,000 tested, 1.4% active. AID 1347075; also: nearly all actives have a fitted effect of over 60% in size
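Parental KB-3-1 adenocarcinoma cells in phenol-red-free DMEM with 10% FBS were pin-treated with compounds at several concentrations, incubated 72 h at 37 °C, and viability read by CellTiter-Glo luminescence; concentration-effect curves were fitted after normalization.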
DT40 TDP1 no CPT: qHTS for Inhibitors of human tyrosyl-DNA phosphodiesterase 1 (TDP1): qHTS in cells in absence of CPT | Potency, µM (doses to about 46.2 µM), actives largely listed as inhibitors | 420,000 tested, 15% active | AID 686978, 2013 | DT40 Tdp1-/- hTDP1 cells, no CPT, ATP luminescence, 48 h; also: nearly all actives have a fitted effect of over 55% in size
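Chicken DT40 Tdp1-/- cells complemented with human TDP1, screened without camptothecin (DMSO vehicle only), 400 cells/well. Compounds pin-transferred, cells incubated at 37 °C for at least 48 hr. Growth read as ATP-dependent luminescence (CellTiter-Glo, 30 min at RT).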
HT1080 IDH1KD tx: HT-1080 IDH1 knockdown cell toxicity (counter line); 360,000 tested, 2% active; Potency, µM (top dose mostly 46.1 µM), hits mostly cytotoxic; HT-1080 IDH1 knockdown viability, ATP luminescence, 48 h; AID 686971
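CellTiter-Glo luminescence after 48 h compound exposure at 37 degrees C of IDH1-knockdown HT-1080 cells in 5% FBS RPMI. %Activity scaled between DMSO wells and cell-free media wells, with curves fitted and assigned curve classes.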
DT40 TDP1 CPT: DT40-hTDP1 cell growth loss with CPT; chicken DT40 Tdp1-/-;hTDP1 cells + 20 nM CPT, ATP luminescence, 48 h; Potency, µM (top dose mostly 46.2 µM), actives largely listed as inhibitors; 420,000 tested, 12% active; AID 686979; also: nearly all actives have a fitted effect of over 55% in size
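Cell growth measured by CellTiter-Glo luminescence after a minimum 48 h, 37 C compound exposure with 20 nM CPT in Tdp1-knockout DT40 cells stably expressing hTDP1, seeded 400/well; qHTS titration format.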
KB-V1 cytotox: kills drug-selected multidrug resistant KB-V1 cells; KB-V1 MDR cells viability, CellTiter-Glo, 72 h; Potency, µM (series often up to 46.1 µM), most hits filed as cytotoxic; 400,000 tested, 3.4% active; AID 1347076; also: nearly all actives have a fitted effect of over 60% in size
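Luminescent ATP read-out (CellTiter-Glo, 10 min) measures survival of drug-selected KB-V1 MDR cells after 72 h, 37 degrees C compound exposure. Medium: phenol-red-free DMEM, 10% FBS. Values from fitted concentration-response curves.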
Hits are given with their value; 0 = inactive; ? = inconclusive; - = no result given. Calls follow the shape of the dose curve; as a rule, active = well fitted curve in the direction sought with a large enough effect; inconclusive = small, poorly fitted or top-dose-only effect, or another doubt; inactive = no such curve, though single readings can be large; an effect the other way counts as inactive or inconclusive.

SMILES | HT1080-NT tox | KB-3-1 cytotox | DT40 TDP1 no CPT | HT1080 IDH1KD tx | DT40 TDP1 CPT | KB-V1 cytotox
COc1ccccc1OCC(=O)Nc1cc(S(=O)(=O)N2CCCCC2)ccc1N1CCCCC1 | 0 | 0 | 23µM | 0 | 23µM | 0
CCOc1ccc(S(=O)(=O)NCCc2sc3nc(-c4ccc(F)cc4)nn3c2C)cc1 | - | - | 14.6µM | - | ? | -
O=C(Nc1ccc2oc(-c3ccc(Br)cc3)nc2c1)c1cc2ccccc2o1 | - | 0 | 10µM | - | ? | ?
COc1cc(C)ccc1OCCSc1nc(-c2cccc(C)c2)nc2cc(=O)[nH]n12 | - | 0 | 21µM | - | 16µM | 0
CCOC(=O)C1=CNS(=O)(=O)NC1c1ccc(C)cc1 (stereo not given) | 0 | 0 | 0 | 0 | 0 | 0
Cc1ccc(C(=O)Cc2ccccc2)c(O)c1 | 0 | 0 | 0 | 0 | 0 | 0
COc1ccc(C(CC(=O)NCc2ccccc2)N2Cc3ccccc3C2=O)cc1 (stereo not given) | - | - | 23µM | - | ? | -
COc1cc2c(NC3CCN(C)CC3)nc(N3CCCN(C)CC3)nc2cc1OCCCN1CCCC1 | - | ? | ? | - | ? | 0
CCOC(=O)C1CCCN(S(=O)(=O)c2ccc3c4c2CC(=O)N4CC(C)S3)C1 (stereo not given) | 0 | 0 | 18µM | 0 | ? | 0
Cc1ccc(C(=O)N2CCN(Cc3ccccc3)CC2)cc1S(=O)(=O)N1CCOCC1 | 0 | 0 | 0 | 0 | 0 | 0
COc1cccc(-n2c(-c3ccco3)nc3c(cnn3-c3ccc(C)cc3)c2=O)c1 | - | ? | 15µM | - | 15µM | 0
CC(C)(O)CCC(C)(C)O | 0 | 0 | 0 | 0 | 0 | 0
CCCOc1c(Cl)cc(C(=O)N(Cc2cccc(OC)c2)C2CCS(=O)(=O)C2)cc1Cl (stereo not given) | - | 0 | ? | - | ? | 0
CCOC(=O)COc1cccc2c(=O)n(CC(=O)NCc3ccccc3)ccc12 | 0.517µM | 0.92µM | 0.651µM | 0.461µM | 1.03µM | 1.64µM
COc1ccc2[nH]c(=O)c(CNc3ccccc3)cc2c1 | 0 | ? | ? | 0 | 4.11µM | 0
Cc1cc(Cl)ccc1NC(=O)c1cc2ccccn2n1 | - | 0 | ? | - | ? | 0
COc1cccc(NC(=O)CN(C)C(C)C(=O)Nc2cc([N+](=O)[O-])ccc2Cl)c1 (stereo not given) | 0 | 0 | 0 | 0 | 0 | ?
COc1ccc(NC(=O)Cn2c(C)cc(=O)c3ccccc32)cc1 | 0 | 0 | 12µM | ? | 10µM | 0
CC(C)c1ccc(NC(=O)Nc2nc(C(N)c3ccccc3)cs2)cc1 (stereo not given) | ? | ? | 23µM | ? | ? | ?
CCc1nc2ccc(C(=O)NCc3ccccc3OC)cn2c1N(CC)Cc1cccc(Br)c1 | ? | ? | ? | ? | 26µM | 16µM
COc1ccc(C(=O)N/N=C(\Cc2ncc[nH]2)c2ccccc2)cc1 | ? | 0 | 2.9µM | ? | 5.2µM | ?
Cc1ccc(C)c(S(=O)(=O)N2CCN(c3nc(-c4cccnc4)nc4ccccc34)CC2)c1 | 0 | ? | 6.5µM | 0 | 8.2µM | 0
CC(Nc1cccc([N+](=O)[O-])c1)C(=O)Nc1ccc(S(=O)(=O)N2CCCC2)cc1 (stereo not given) | 0 | 0 | 15µM | 0 | 15µM | ?
CCc1ccc(CNC(=O)c2ccc3c(Cl)c4c(nc3c2)CCCC4)cc1 | - | 0 | 23.1µM | - | ? | 0
Cc1ccc(N2CC(c3nnc(Cc4ccc(Cl)cc4)o3)CC2=O)cc1 (stereo not given) | - | 0 | ? | - | ? | 0
SMILES | HT1080-NT tox | KB-3-1 cytotox | DT40 TDP1 no CPT | HT1080 IDH1KD tx | DT40 TDP1 CPT | KB-V1 cytotox
Cc1cccc(CNC(=O)c2cnc3sc(N4CCOCC4)nn3c2=O)c1 | - | - | 0 | - | 0 | -
Cc1ccccc1OCC(=O)Nc1ccc2nc(SCC(=O)N3CCc4ccccc43)sc2c1 | - | 0 | 0 | - | 0 | 0
CN(C(=O)c1cccc(NC(=O)Cc2ccc(NC(=O)C3CCCN(C(=O)C4CC4)C3)cc2)c1)C1CCC1 (stereo not given) | 0 | 0 | 0 | 0 | 0 | 0
CNC(=O)c1ccc(-c2sc3nc(N4CCOCC4)c4c(c3c2N)CCCC4)o1 | 0 | ? | 15µM | 0 | 21µM | ?
Cn1c(SCC(=O)N2c3ccccc3Sc3ccccc32)nc2ccccc21 | 0 | 0 | ? | 0 | ? | ?
CCc1nc2ccccc2n1CCCCOc1ccc(Cl)cc1 | - | 0 | ? | - | 21µM | 0
CCOC(=O)c1cccc(NC(=O)NC(C)c2c(-n3cccc3)sc3c2CCN(C)C3)c1 (stereo not given) | - | - | 16µM | - | 15µM | -
CCOC(=O)c1ccc(NC(=O)CSc2nccn2-c2cc(C)cc(C)c2)cc1 | - | ? | 18µM | - | 23µM | 0
CC1CCc2c(sc3nc(-c4cc5cc(Br)ccc5oc4=O)[nH]c(=O)c23)C1 (stereo not given) | - | - | 0 | - | 0 | -
COc1ccc([N+](=O)[O-])cc1N(CC1CO1)S(=O)(=O)c1ccc(C)cc1 (stereo not given) | ? | ? | ? | ? | ? | 0
CCOC(=O)C1=C(O)c2ccccc2C(=O)/C1=C\c1ccc(CC)cc1 | 11µM | 12µM | 21µM | 8.9µM | 21µM | ?
O=C(NCCCN1CCOCC1)c1ccc2c(c1)N(Cc1ccc(F)cc1)CCS2 | 0 | 0 | ? | ? | 16.4µM | 0
COc1ccc(C#Cc2c(-c3ccc(OC)cc3)oc3ccc(-c4ccc(OC)cc4)cc23)cc1 | 0 | 0 | 0 | 0 | 0 | 0
O=C(COc1ccc(Nc2ccccc2)cc1)OCC(=O)N1CCCCC1 | 0 | 0 | 0 | 0 | 0 | 0
O=C(CSc1nc(O)c(Cc2ccccc2)c(=O)[nH]1)c1ccccc1 | 0 | ? | 2.1µM | 0 | ? | 0
COc1ccc(SN=C2C(C)=CC(=O)C=C2C)cc1 | 0 | 0 | 9.2µM | 0 | ? | 0
CCCCN(c1ccccc1)c1ncnc2c1cnn2-c1cccc(C)c1 | - | 0 | 0 | - | 0 | 0
O=C(Cn1ccn(-c2ccc(F)c(F)c2)c(=O)c1=O)c1ccc(F)cc1 | - | - | 0 | - | 0 | -
COC(=O)c1cc(C(=O)c2ccc(C(C)(C)C)cc2)c[nH]1 | 0 | ? | 12µM | 0 | ? | ?
CCC(C)n1c(SCC(=O)Nc2ccccc2C(=O)OC)nc2ccsc2c1=O (stereo not given) | - | - | 18µM | - | 16µM | -
CCOC(=O)c1ccc(NC(=O)CSc2nccn2Cc2ccc(OC)cc2)cc1 | - | - | ? | - | 15µM | -
CCOc1ccc(CCNC(=O)Cn2nnc(-c3ccccc3Cl)n2)cc1OCC | - | 0 | 0 | - | 0 | 0
Cc1cc2c(cc1NC(=O)c1ccccc1Cl)n(C)c(=O)c(=O)n2C | - | 0 | 0 | - | 0 | 0
COc1cc(C(=O)NCC(c2cccnc2)N2CCN(C)CC2)cc(OC)c1OC (stereo not given) | 0 | 0 | 0 | 0 | 0 | 0
COc1ccc2cnnc(SCC(=O)Nc3ccc(C(C)=O)cc3)c2c1OC | 0 | 0 | ? | 0 | 0 | 5.2µM
COc1ccc(CC(=O)OCC(=O)NC2CCCC(C)C2C)cc1OC (stereo not given) | 0 | - | 0 | 0 | 0 | -
